Among all 54,000 compounds or so, about 120 (0.22%) were called active. Entries that show only a call come without a potency. Inconclusive results (about 8%) are left out. Many of the other results were omitted from the sample, so actives are more common in it than they were. Values without a mark were called inactive. Calls come from the whole dose curve; as a rule, active = well fitted inhibition curve with a large enough effect; inconclusive = small, poorly fitted or top-dose-only effect, or effect the other way; inactive = flat fitted curve, though single readings scatter.
Potency is the fitted concentration of half-maximal effect.

Chain of Fumarate hydratase, mitochondrial (Homo sapiens) (P07954 whole entry, looked up): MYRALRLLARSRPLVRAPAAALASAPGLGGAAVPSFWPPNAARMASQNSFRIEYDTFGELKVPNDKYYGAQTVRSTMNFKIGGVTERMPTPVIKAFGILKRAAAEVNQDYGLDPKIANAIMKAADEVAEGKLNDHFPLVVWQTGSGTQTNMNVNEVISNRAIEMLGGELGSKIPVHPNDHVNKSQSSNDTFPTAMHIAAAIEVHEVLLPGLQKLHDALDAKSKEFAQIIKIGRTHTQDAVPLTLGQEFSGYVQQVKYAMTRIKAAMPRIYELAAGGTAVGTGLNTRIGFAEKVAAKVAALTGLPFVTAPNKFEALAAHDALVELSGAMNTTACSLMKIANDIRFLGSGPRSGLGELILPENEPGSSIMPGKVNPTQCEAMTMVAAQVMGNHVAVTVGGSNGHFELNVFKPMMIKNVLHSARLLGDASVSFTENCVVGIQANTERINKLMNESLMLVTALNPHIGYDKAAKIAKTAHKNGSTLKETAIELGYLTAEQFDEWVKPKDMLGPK

This assay concerns the target Fumarate hydratase, mitochondrial (Homo sapiens) (UniProt P07954). Nature of the assay: Identification of activators of human fumarate hydratase by quantitative high-throughput screening. Note: the screen sought activators but most active calls are inhibition curves; nearly all actives have a fitted effect of over 45% in size. To be noted: FH coupled MDH/diaphorase resazurin fluorescence, 15 min; series mostly up to 79.9 µM.
Consider `CC1CN(C(=O)N2CCC(C(=O)NCc3ccco3)CC2)c2cc(Cl)ccc2O1` (stereo not given), for which the activity change, negative = inhibition entry is “inactive”.

With `O=C(O)CC1CCC(c2ccc(-c3ccc(Nc4ccc(C(F)(F)F)nc4)cn3)cc2)CC1` (stereo not given), the activity change, negative = inhibition entry was “inactive”.

Regarding `COc1ccc(NC(=O)c2ccc3nc(CCc4ccccc4)oc3c2)c(OC)c1`, the activity change, negative = inhibition entry is “inactive”.

For the compound `CC(=O)N1CCCc2cc(S(=O)(=O)N3CCC(C(=O)NCc4ccc(C)cc4)CC3)ccc21`, the activity change, negative = inhibition result is “inactive”.

In the case of `COc1ccc(Cl)cc1NC(=O)CSc1nc(=O)[nH]c2c1CCCC2`, the activity change, negative = inhibition entry is “inactive”.

Turning to `Cc1cc(C)c2oc(C(=O)Nc3ccc(S(=O)(=O)N(C)c4ccccc4)cc3)cc(=O)c2c1`, the activity change, negative = inhibition result was “inactive”.

In the case of `C[C@H]1CC[C@@]2(OC1)O[C@H]1CC3C4CC[C@H]5C[C@@H](O)CC[C@]5(C)C4CC(=O)[C@]3(C)[C@H]1[C@@H]2C` (stereo not given in full), the activity change, negative = inhibition result was “inactive”.

As to `CCOC(=O)c1cc(OC(=O)c2ccccc2Cl)n(-c2ccccc2)n1`, the activity change, negative = inhibition result was “inactive”.

As for `CCCN(CCC)CCCNC(=O)Cn1ncc2c3ccccc3n(Cc3ccccc3)c2c1=O`, the activity change, negative = inhibition entry is “inactive”.

`[N-]=[N+]=N[C@]1(CO)O[C@@H](n2ccc(N)nc2=O)[C@@H](O)[C@@H]1O`: the activity change, negative = inhibition result was “inactive”.

On to `C/C=C(\C)C1C(C)=CC2CCC(OS(=O)(=O)O)C(C)C2C1/C=C/C=C/C(=O)O` (stereo not given), for which the activity change, negative = inhibition entry is “inactive”.

Consider `O=C(Nc1ccc2nc(SCC(=O)N3CCCc4ccccc43)sc2c1)c1ccc(Cl)cc1`, for which the activity change, negative = inhibition result was “inactive”.

Consider `CCOc1cccc(CC(=O)N2CCc3c([nH]c4ccccc34)C2c2ccc(F)cc2)c1OCC` (stereo not given), for which the activity change, negative = inhibition entry is “inactive”.

`CCOc1cccc2c1N[C@@H](c1ccc(C(=O)O)cc1)[C@H]1CC=C[C@@H]21`: the Potency is 28.2 µM (active).

`COc1cc(Nc2nc3ccccc3nc2NS(=O)(=O)c2cccc(NC(=O)c3ccc(C)c(OC)c3)c2)cc(OC)c1`: the activity change, negative = inhibition entry was “inactive”.

For the compound `C#C[C@]1(O)CC[C@H]2[C@@H]3CCC4=C/C(=N/O)CC[C@@H]4[C@H]3CC[C@@]21CC`, the activity change, negative = inhibition result was “inactive”.

Take `Clc1ccc2ncc(-c3cccc(NC4CCNCC4)n3)n2c1`: the activity change, negative = inhibition result is “inactive”.

For the compound `CCOC(=O)c1c(C)n(S(=O)(=O)c2ccc(C)cc2C)c2ccc(NS(=O)(=O)c3ccc(C)cc3C)cc12`, the activity change, negative = inhibition result is “inactive”.

Regarding `CN(C)c1cccc(Oc2cnc(Nc3cccc(O)c3)nc2)c1`, the activity change, negative = inhibition result is “inactive”.

With `O=c1[nH]c2ccc(C#CCN3CCC(Cc4ccccc4)CC3)cc2[nH]1`, the activity change, negative = inhibition result was “inactive”.

`CC(=O)OC1CCC2(C)C(CCC3(C)C2CC=C2C4CC(C)(C)CCC4(C)CCC23C)C1(C)C(=O)O` (stereo not given): the activity change, negative = inhibition result is “inactive”.

Regarding `Cc1ccc(-c2nnc3c4ccccc4c(C)nn23)cc1NC(=O)c1cccc(Br)c1`, the activity change, negative = inhibition entry is “inactive”.

Consider `COc1cc(OC)c(NC(=O)c2ccc(Cc3cc4c(cc3C)C(C)(C)CCC4(C)C)o2)c(OC)c1`, for which the activity change, negative = inhibition entry was “inactive”.

With `CCc1cc2c(cc3c(=O)n(CC(=O)NCCc4ccc(OC)c(OC)c4)ncn32)s1`, the activity change, negative = inhibition entry was “inactive”.

With `CC(=O)Nc1c(C)nn(-c2ccccc2)c1N1CCC(C(=O)Nc2cc(Cl)ccc2C)CC1`, the activity change, negative = inhibition entry is “inactive”.

`CC/C=C\CC1C(=O)C=CC1(CCCCCCCC(=O)O)OC(C)=O` (stereo not given): the activity change, negative = inhibition was -0.917% [at 53.3 µM].

In the case of `COc1cc(O)c(C(=O)CCc2ccc(O)cc2)c(O[C@@H]2O[C@H](CO)[C@@H](O)[C@H](O)[C@H]2O)c1`, the activity change, negative = inhibition entry was “inactive”.

Take `CCOc1ccc(-n2c(SCC(=O)NCc3ccccc3)nc3n[nH]c(C)c3c2=N)cc1`: the activity change, negative = inhibition result was “inactive”.

Consider `CCOc1ccc(CC(=O)NCCc2csc3nc(-c4ccccc4F)nn23)cc1`, for which the activity change, negative = inhibition result is “inactive”.

In the case of `CCOC(=O)c1ccc(NC(=O)c2c(NCc3cccs3)sc3c2CCCC3)cc1`, the activity change, negative = inhibition result was “inactive”.

Turning to `Cc1cc(NC(=O)CSc2ncc(C(=O)Nc3ccc(Cl)cc3)c(=O)n2C)no1`, the activity change, negative = inhibition entry was “inactive”.

Regarding `COc1cc(OC)c(NC(=O)c2cc(S(=O)(=O)N3CCCC3)cn2C)cc1Cl`, the activity change, negative = inhibition entry was “inactive”.

As for `CCOC(=O)CNc1nc2ccccc2n2c(C)nnc12`, the activity change, negative = inhibition entry is “inactive”.

Consider `COC(=O)c1cc(NC(=O)c2cnc(SC)nc2-c2ccccc2)cc(C(=O)OC)c1`, for which the activity change, negative = inhibition entry was “inactive”.

Consider `Cn1c(SCC(=O)N2CCC[C@H]2C(=O)Nc2ccccc2-c2ccccc2)nc2ccccc21`, for which the activity change, negative = inhibition result is “inactive”.

As for `CC(C)C(=O)Nc1nc2c(s1)CC(C(C)(C)C)CC2` (stereo not given), the activity change, negative = inhibition entry is “inactive”.

Turning to `Cc1cc(C)c2sc(NC(=O)c3ccc(S(=O)(=O)N4CCCC4)cc3)nc2c1`, the activity change, negative = inhibition result is “inactive”.

As to `CCOCCCNC(=O)c1cn(CC(C)C)c(=O)c2c1c1ccccc1n2C`, the activity change, negative = inhibition result is “inactive”.

Take `COc1ccc(NC(=O)c2ccco2)cc1NC(=O)COc1ccc(C)c(C)c1`: the activity change, negative = inhibition result was “inactive”.

As for `CCC(=O)N[C@@H]1Cc2ccccc2[C@H](c2ccccc2)C1`, the activity change, negative = inhibition entry was “inactive”.

Regarding `CCOC(=O)CSc1nc2c(sc3ccccc32)c(=O)n1CCCN1CCCC1`, the activity change, negative = inhibition result is “inactive”.

Turning to `C[C@@H]1[C@H](O)[C@@H]2OC(=O)C3=C2[C@H](CCC3)[C@@]12C[C@@H](c1ccoc1)OC2=O`, the activity change, negative = inhibition result is “inactive”.

Consider `CC1(C)CCC2(C(=O)OC3OC(COC4OC(CO)C(O)C(O)C4O)C(O)C(O)C3O)CCC3(C)C(=CCC4C5(C)CCC(O)C(C)(C(=O)O)C5CCC43C)C2C1O` (stereo not given), for which the activity change, negative = inhibition result is “inactive”.

As to `COC(=O)C12C(=O)C(C)=C(O)C1(C)C(C)=CC1C3(CO)CCC(O)C(C)(C)C3CCC12C` (stereo not given), the activity change, negative = inhibition entry is “inactive”.

On to `CSc1ccc(CCNC(=O)c2cc(C)nc3c2c(C)nn3-c2cccc(F)c2)cc1`, for which the activity change, negative = inhibition entry is “inactive”.

`C/C=C(\C)C(=O)OC1C=C(C)CC(OC(=O)c2ccc(O)cc2)C2C1(C)CCC2(O)C(C)C` (stereo not given): the activity change, negative = inhibition entry is “inactive”.

As to `COc1ccc(-c2cn3c(n2)sc2cc(C(=O)Nc4ccccc4F)ccc23)cc1`, the activity change, negative = inhibition entry is “inactive”.

For `COc1cccc(N=C2SC(C(=O)Nc3cccc(Cl)c3)CC(=O)N2C)c1` (stereo not given), the activity change, negative = inhibition result is “inactive”.

As for `C[C@@H]1C/C=C/C=C\C=C\C=C\[C@H](O[C@@H]2O[C@H](C)[C@@H](O)[C@H](N)[C@@H]2O)C[C@@H]2O[C@](O)(C[C@@H](O)C[C@H]3O[C@@H]3/C=C/C(=O)O1)C[C@H](O)[C@H]2C(=O)O`, the activity change, negative = inhibition result is “inactive”.

For the compound `CC1C(=O)OCC2=CCN3CCC(OC(=O)C(C)(O)C1(C)O)C23` (stereo not given), the activity change, negative = inhibition entry was “inactive”.

These data come from PubChem BioAssay AID1347055 (National Center for Advancing Translational Sciences (NCATS), 2019).
